Source: PubChem BioAssay (Tox21)
Inconclusive results are not listed. The source made the active and inactive calls. The call rests on the fitted dose curve.

molecular target: Acetylcholinesterase (Homo sapiens) (UniProt P22303); experiment: Acetylcholinesterase (AChE) small molecule antagonists: colormetric cell-based qHTS assay (AID 1347395); conditions: SH-SY5Y cells AChE activity, colorimetric (Ellman); series mostly up to 115 µM; activity, negative = inhibition: at the top concentration; further: nearly all actives have a fitted effect of over 30% in size
Sequence (P22303 whole entry, looked up): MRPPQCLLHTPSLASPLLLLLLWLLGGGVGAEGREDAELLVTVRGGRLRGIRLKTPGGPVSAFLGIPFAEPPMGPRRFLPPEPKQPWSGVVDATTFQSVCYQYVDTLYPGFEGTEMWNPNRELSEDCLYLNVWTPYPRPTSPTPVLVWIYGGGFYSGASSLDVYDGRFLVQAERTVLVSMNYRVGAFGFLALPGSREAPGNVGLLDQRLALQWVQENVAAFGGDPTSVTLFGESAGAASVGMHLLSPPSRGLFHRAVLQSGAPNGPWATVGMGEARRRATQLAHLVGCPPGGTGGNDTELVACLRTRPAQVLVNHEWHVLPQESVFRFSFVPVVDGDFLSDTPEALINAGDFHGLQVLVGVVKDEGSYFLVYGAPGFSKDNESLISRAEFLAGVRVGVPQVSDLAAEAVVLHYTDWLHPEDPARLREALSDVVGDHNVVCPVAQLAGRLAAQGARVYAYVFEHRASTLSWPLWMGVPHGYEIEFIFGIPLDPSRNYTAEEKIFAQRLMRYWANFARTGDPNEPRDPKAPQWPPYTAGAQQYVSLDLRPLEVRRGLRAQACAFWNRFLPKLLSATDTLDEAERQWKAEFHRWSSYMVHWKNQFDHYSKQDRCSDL
In short: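 Cells (SH-SY5Y, 2,000 per well) are seeded and left overnight at 37 C. Compound is added for 30 min, then DTNB and acetylthiocholine for a further 90 min at 37 C before absorbance-based thiocholine detection.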
On the % scale 0 is the no-effect control and ±100 the full control effect.

Row | Structure (SMILES) | Potency | activity, negative = inhibition
1 | CCCN(CCC)S(=O)(=O)c1ccc(C(=O)O)cc1 | inactive | 
2 | CCOC(=O)C(C#N)=C(c1ccccc1)c1ccccc1 | inactive | 
3 | CCN1CCCC1=O | inactive | 
4 | CC(C)(O)c1ccc(CNC(=O)c2cccnc2Oc2ccc3nonc3c2)cc1 |  | -1.97% (inactive)
5 | CC[C@H]1OC(=O)[C@H](C)[C@@H](O[C@H]2C[C@@](C)(OC)[C@@H](O)[C@H](C)O2)[C@H](C)[C@@H](O[C@@H]2O[C@H](C)C[C@H](N(C)C)[C@H]2O)[C@](C)(O)C[C@@H](C)C(=O)[C@H](C)[C@@H](O)[C@]1(C)O |  | 3.4% [at 52.9 µM] (inactive)
6 | Cc1c(C(=O)c2c[nH]n(C)c2=O)ccc(S(C)(=O)=O)c1C1=NOCC1 |  | -5.7% [at 52.9 µM] (inactive)
7 | CC(=O)Oc1ccccc1C(=O)Nc1ncc([N+](=O)[O-])s1 | inactive | 
8 | Cc1cc(O)c(C(C)(C)C)cc1Sc1cc(C(C)(C)C)c(O)cc1C |  | 5.75% (inactive)
9 | O[C@@H]1CO[C@H]2[C@@H]1OC[C@@H]2O |  | 1.5% [at 52.9 µM] (inactive)
10 | SCCOCCOCCS |  | -2.84% (inactive)
11 | C1CC(COCC2CO2)CCC1COCC1CO1 (stereo not given) |  | 5.47% (inactive)
12 | O=C(O)COC(=O)Cc1ccccc1Nc1c(Cl)cccc1Cl |  | -4.04% [at 52.9 µM] (inactive)
13 | CC(C)=CC=O |  | -0.277% (inactive)
14 | C=CCCC=C |  | 0.0969% (inactive)
15 | CC(=O)O[C@]1(C(C)=O)CC[C@H]2[C@@H]3C=C(C)C4=CC(=O)CC[C@]4(C)[C@H]3CC[C@@]21C | inactive | 
16 | CCOc1nc(F)cc2nc(S(=O)(=O)Nc3c(Cl)cccc3C(=O)OC)nn12 |  | -2.57% (inactive)
17 | Clc1sc(Cl)c(Cl)c1Cl |  | 4.09% (inactive)
18 | O=C(O)c1cc(Cl)cc(Cl)c1 |  | -0.179% (inactive)
19 | CCc1cc(Cc2cc(CC)cc(C(C)(C)C)c2O)c(O)c(C(C)(C)C)c1 |  | 0% (inactive)
20 | CCCC(=O)c1ccccc1 |  | 0.841% (inactive)

Row | Structure (SMILES) | Potency | activity, negative = inhibition
21 | CC(C)C/C=C(\C=O)c1ccccc1 |  | -0.277% (inactive)
22 | CN(C)CCOC(=O)C(c1ccccc1)C1(O)CCCC1 (stereo not given) |  | 0.445% [at 52.9 µM] (inactive)
23 | CCOc1ccccc1C(N)=O | inactive | 
24 | CCCCOC(=O)COc1ccc(Cl)cc1Cl | inactive | 
25 | COC(=O)c1ccc(O)cc1 | inactive | 
26 | C[C@@H](O)C(=O)O |  | 0.186% (inactive)
27 | CC(=O)Nc1ccc(CC(=O)O)cc1 | inactive | 
28 | COc1cc2c(cc1OC)-c1cc(=Nc3c(C)cc(C)cc3C)n(C)c(=O)n1CC2 |  | 0.235% [at 52.9 µM] (inactive)
29 | C/C=C(\C)C(=O)OCc1ccccc1 |  | -0.202% (inactive)
30 | Cc1cc(O)c(Cl)cc1C |  | -4.83% (inactive)
31 | CC(C)CCOCCC(C)C |  | -0.0969% (inactive)
32 | CC1=C2[C@@H]([C@H](C)CC[C@H]2/C=C(\C)C(=O)O)[C@H](O)C1 |  | 4.2% (inactive)
33 | CO[C@]1(NC(=O)CSC(F)F)C(=O)N2C(C(=O)O)=C(CSc3nnnn3CCO)CO[C@H]21 |  | -0.849% [at 52.9 µM] (inactive)
34 | Nc1ccc(N=Nc2ccccc2)c(N)n1 | inactive | 
35 | Cc1ccc2nc(-c3ccc(N)cc3)sc2c1S(=O)(=O)O |  | -0.0702% [at 52.9 µM] (inactive)
36 | CCCN1C=CN(C)C1 | inactive | 
37 | O=C(O)CS | inactive | 
38 | O=C(NCC1CN(c2ccc(N3CCOCC3=O)cc2)C(=O)O1)c1ccc(Cl)s1 (stereo not given) |  | -1.14% [at 52.9 µM] (inactive)
39 | CCCCCCCCOc1ccc(C(=O)O)cc1 |  | 2.33% (inactive)
40 | CC(C)OC(=O)c1cc(C(=O)OC(C)C)cc([N+](=O)[O-])c1 |  | -1.52% (inactive)

molecular target: Acetylcholinesterase (Homo sapiens) (UniProt P22303); experiment: Acetylcholinesterase (AChE) small molecule antagonists: enzyme-based qHTS assay (AID 1347397); conditions: Potency: AChE enzyme activity inhibition; outcome: AChE enzyme activity inhibition; series mostly up to 115 µM; activity change, negative = inhibition: at the top concentration; further: nearly all actives have a fitted effect of over 55% in size; further: potency means the concentration at half of the fitted maximal effect
In short: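 Compound or DMSO vehicle was pin-transferred onto recombinant human AChE (50 mU/mL as dispensed) and left 30 min at room temperature. Acetylthiocholine with DTNB then started the reaction, read colorimetrically 10 min later.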

Row | Structure (SMILES) | Potency | activity change, negative = inhibition
41 | CCCN(CCC)S(=O)(=O)c1ccc(C(=O)O)cc1 | inactive | 
42 | CCOC(=O)C(C#N)=C(c1ccccc1)c1ccccc1 | inactive | 
43 | CCN1CCCC1=O | inactive | 
44 | CC(C)(O)c1ccc(CNC(=O)c2cccnc2Oc2ccc3nonc3c2)cc1 |  | 0.516% (inactive)
45 | CC[C@H]1OC(=O)[C@H](C)[C@@H](O[C@H]2C[C@@](C)(OC)[C@@H](O)[C@H](C)O2)[C@H](C)[C@@H](O[C@@H]2O[C@H](C)C[C@H](N(C)C)[C@H]2O)[C@](C)(O)C[C@@H](C)C(=O)[C@H](C)[C@@H](O)[C@]1(C)O |  | 2.2% [at 53 µM] (inactive)
46 | Cc1c(C(=O)c2c[nH]n(C)c2=O)ccc(S(C)(=O)=O)c1C1=NOCC1 |  | 1.39% [at 53 µM] (inactive)
47 | CC(=O)Oc1ccccc1C(=O)Nc1ncc([N+](=O)[O-])s1 | inactive | 
48 | Cc1cc(O)c(C(C)(C)C)cc1Sc1cc(C(C)(C)C)c(O)cc1C | 28.2 µM (active) | 
49 | O[C@@H]1CO[C@H]2[C@@H]1OC[C@@H]2O |  | 0.554% [at 53 µM] (inactive)
50 | SCCOCCOCCS |  | -1.13% (inactive)
51 | C1CC(COCC2CO2)CCC1COCC1CO1 (stereo not given) |  | -2.25% (inactive)
52 | O=C(O)COC(=O)Cc1ccccc1Nc1c(Cl)cccc1Cl |  | -0.135% [at 53 µM] (inactive)
53 | CC(C)=CC=O |  | 1.5% (inactive)
54 | C=CCCC=C |  | -0.954% (inactive)
55 | CC(=O)O[C@]1(C(C)=O)CC[C@H]2[C@@H]3C=C(C)C4=CC(=O)CC[C@]4(C)[C@H]3CC[C@@]21C | inactive | 
56 | CCOc1nc(F)cc2nc(S(=O)(=O)Nc3c(Cl)cccc3C(=O)OC)nn12 |  | 0.409% (inactive)
57 | Clc1sc(Cl)c(Cl)c1Cl |  | 0.129% (inactive)
58 | O=C(O)c1cc(Cl)cc(Cl)c1 |  | 0.576% (inactive)
59 | CCc1cc(Cc2cc(CC)cc(C(C)(C)C)c2O)c(O)c(C(C)(C)C)c1 |  | -2.76% (inactive)
60 | CCCC(=O)c1ccccc1 |  | -1.05% (inactive)

Row | Structure (SMILES) | Potency | activity change, negative = inhibition
61 | CC(C)C/C=C(\C=O)c1ccccc1 |  | -0.75% (inactive)
62 | CN(C)CCOC(=O)C(c1ccccc1)C1(O)CCCC1 (stereo not given) |  | -0.675% [at 53 µM] (inactive)
63 | CCOc1ccccc1C(N)=O | inactive | 
64 | CCCCOC(=O)COc1ccc(Cl)cc1Cl | inactive | 
65 | COC(=O)c1ccc(O)cc1 | inactive | 
66 | C[C@@H](O)C(=O)O |  | 0.132% (inactive)
67 | CC(=O)Nc1ccc(CC(=O)O)cc1 | inactive | 
68 | COc1cc2c(cc1OC)-c1cc(=Nc3c(C)cc(C)cc3C)n(C)c(=O)n1CC2 |  | 0.139% [at 53 µM] (inactive)
69 | C/C=C(\C)C(=O)OCc1ccccc1 |  | 0.138% (inactive)
70 | Cc1cc(O)c(Cl)cc1C |  | -3.69% (inactive)
71 | CC(C)CCOCCC(C)C |  | -1.08% (inactive)
72 | CC1=C2[C@@H]([C@H](C)CC[C@H]2/C=C(\C)C(=O)O)[C@H](O)C1 |  | 0% (inactive)
73 | CO[C@]1(NC(=O)CSC(F)F)C(=O)N2C(C(=O)O)=C(CSc3nnnn3CCO)CO[C@H]21 |  | 0.554% [at 53 µM] (inactive)
74 | Nc1ccc(N=Nc2ccccc2)c(N)n1 | inactive | 
75 | Cc1ccc2nc(-c3ccc(N)cc3)sc2c1S(=O)(=O)O |  | 3% [at 53 µM] (inactive)
76 | CCCN1C=CN(C)C1 | inactive | 
77 | O=C(O)CS | inactive | 
78 | O=C(NCC1CN(c2ccc(N3CCOCC3=O)cc2)C(=O)O1)c1ccc(Cl)s1 (stereo not given) |  | 0.406% [at 53 µM] (inactive)
79 | CCCCCCCCOc1ccc(C(=O)O)cc1 |  | 0.818% (inactive)
80 | CC(C)OC(=O)c1cc(C(=O)OC(C)C)cc([N+](=O)[O-])c1 |  | -5.83% (inactive)
